According to PubChem BioAssay AID1259421 (Broad Institute, 2018):
Where “and” joins values, the source holds several entries; their conditions need not be identical. Equal entries are not always repeated. The campaign covered roughly 6,400 compounds. About 610 (9.5%) were called active. This is one part of a sample in which actives are shown more often than they occur. No stated cut-off is given here; in the data, active means activity change below about -70%; inconclusive means no clear call, values can overlap the other calls; inactive means above that. Some structures have more than one record in an assay (separate samples or runs), and their calls can disagree. *1 amine or outer side, *2 acyl side, *3 side chain or, on linkers, in order; H or OH if unused. Where a SMILES comes first, the peptide text is derived from it. [ ]: non-standard residue; d: D form. LeuΨ(S-CHOHCH2)Ala = CC(C)C[C@H](N[*:1])[C@@H](O)C[C@@H](C)C(=O)[*:2]

assay: Toxoplasma gondii ME49Luc growth in HeLa cells, luciferase, no IFN-y, primary screen (AID 1259421); conditions: T. gondii ME49Luc in HeLa, 72 h, stronger effect = lower value, concentration not given here

SMILES	activity change, negative = inhibition
COc1cc2c(cc1OC)CN(CCc1ccc(NC(=O)c3cccc4c(=O)c5cccc(OC)c5[nH]c34)cc1)CC2	-79.7% (active)
OC[C@H]1NC[C@@H](O)[C@@H](O)[C@@H]1O	13.1% (inactive)
CCCC[C@H](C)C[C@H](O)/C=C/[C@H]1[C@H](O)CC(=O)[C@@H]1CCCC/C=C/C(=O)O	-0.328% (inactive)
CC[C@]1(O)CC2CN(CCc3c([nH]c4ccccc34)[C@@](C(=O)OC)(c3cc4c(cc3OC)N(C)[C@H]3[C@@](O)(C(=O)OC)[C@H](OC(C)=O)[C@]5(CC)C=CCN6CC[C@]43[C@@H]65)C2)C1 (stereo partly specified)	-90.8% (active)
COc1ccc(CCN(C)CCCOc2ccc(S(=O)(=O)c3c(C(C)C)c4ccccc4n3C)cc2)cc1OC	-76.5% (active)
NS(=O)(=O)OC[C@@H]1C[C@@H](n2ccc3c(N[C@H]4CCc5ccccc54)ncnc32)C[C@@H]1O	-17.2% (inactive)
O=C(NS(=O)(=O)c1ccc(Br)s1)c1ccc(Cl)cc1Cl	15.3% (inactive)
O=c1c(-c2ccc(O)cc2)coc2c([C@@H]3O[C@H](CO)[C@@H](O)[C@H](O)[C@H]3O)c(O)ccc12	-0.619% (inactive)
C=CC1CN2CCC1CC2[C@@H](O)c1ccnc2ccc(OC)cc12 (stereo partly specified)	21.1% (inactive)
N[C@@H]1CCCC[C@H]1N.O=C(O)C(=O)O.[Pt]	10.5% (inactive)
COc1cc2c(cc1OC)[C@@H]1CC(=O)[C@@H](CC(C)C)CN1CC2	11.3% (inactive) and 8.82% (inactive)
Cc1nc2ccccc2n1Cc1ccc(Cl)cc1	-8.55% (inactive)
CCc1c2c(nc3ccc(OC(=O)N4CCC(N5CCCCC5)CC4)cc13)-c1cc3c(c(=O)n1C2)COC(=O)[C@]3(O)CC	8.52% (inactive)
COC(=O)[C@@H]1CC(=O)O[C@H](C)C/C=C/C=C/[C@H](O)[C@H](C)C[C@H](CC=O)[C@H](OC2O[C@H](C)[C@@H](OC3C[C@@](C)(O)[C@@H](OC(=O)CC(C)C)[C@H](C)O3)[C@H](N(C)C)[C@H]2O)[C@H]1OC (stereo partly specified)	-63.5% (inactive)
CCn1c(N)c(C(=O)NC)c(=O)c2ccc(C#C[C@@](C)(O)COC)nc21	13.3% (inactive)
CCCCCCCCCCCCCCCCn1cc[n+](Cc2ccccc2)c1C	-85.6% (active)
COc1cc2c(cc1-c1c(C)noc1C)ncc1[nH]c(=O)n([C@H](C)c3ccccn3)c12	-91.9% (active)
CC(=O)NC1=NN(C(C)=O)C(C)(c2ccccc2)S1 (stereo unspecified)	-32.2% (inactive)
CC(C)(C)NCC(O)COc1cccc2c1C[C@H](O)[C@H](O)C2 (stereo partly specified)	4.27% (inactive)
CC(C)(C)NCC(O)COc1nsnc1N1CCOCC1 (stereo unspecified)	-0.1% (inactive)
COC(=O)Nc1nc2ccc(SC(C)C)cc2[nH]1	-47% (inactive) and -32.6% (inactive)
O=c1[nH]c(=O)c2[nH]c(=O)[nH]c2[nH]1	3.85% (inactive)
CCCCOc1ccc(CC(=O)NO)cc1	-24.4% (inactive) and -36.9% (inactive)
CNC(=O)c1cccc(NCC(=O)NCCc2ccc(OC)c(OC)c2)c1	16.5% (inactive)
COC[C@H](NC(=O)c1cnc(C)s1)C(=O)N[C@@H](COC)C(=O)N[C@@H](Cc1ccccc1)C(=O)C1(C)CO1 (stereo partly specified)	-88.8% (active)
O=C(Nc1cccnn1)N1CCC(=Cc2cccc(Oc3ccc(C(F)(F)F)cn3)c2)CC1	-18.9% (inactive)

SMILES	activity change, negative = inhibition
O=C(CC(c1ccccc1)c1ccccc1)N1CCN(C(c2ccccc2)c2ccccc2)CC1	61.6% (inactive)
CN1C(C(=O)Nc2ccccn2)C(=O)c2ccccc2S1(=O)=O (stereo unspecified)	35.3% (inactive) and 14.6% (inactive)
CC(=O)c1c(O)c(C)c(O)c2c1OC1=CC(=O)C(C(C)=O)C(=O)C12C (stereo unspecified)	-3.87% (inactive)
C[N+](C)(C)CC(O)CC(=O)O (stereo unspecified)	-0.966% (inactive)
COc1ccc(-c2cc(=O)c3c(O)cc(OC)c(OC)c3o2)c(OC)c1	12.5% (inactive)
CCCCc1oc2ccc(NS(C)(=O)=O)cc2c1C(=O)c1ccc(OCCCN(CCCC)CCCC)cc1	-83.6% (active)
CNCCCCOc1ccccc1Cc1ccccc1	17.6% (inactive) and 22% (inactive)
CC[C@H](Nc1ncnc2nc[nH]c12)c1nc2cccc(F)c2c(=O)n1-c1ccccc1	0.609% (inactive)
COc1cc2nccc(Oc3ccc(NC(=O)Nc4cc(C)on4)c(Cl)c3)c2cc1OC	-84.5% (active)
CCCCCC/C=C\CCCCCCCc1cccc(O)c1C(=O)O	6.32% (inactive)
CC(C)C[C@H](NC(=O)[C@H](CC(N)=O)NC(=O)[C@@H](NC(=O)[C@@H](N)CCC(=O)O)C(C)C)[C@@H](O)C[C@@H](C)C(=O)N[C@@H](C)C(=O)N[C@@H](CCC(=O)O)C(=O)N[C@@H](Cc1ccccc1)C(=O)O (H-EVN[LeuΨ(S-CHOHCH2)Ala]AEF-OH)	3.01% (inactive)
Cc1nnc(C(C)C)n1C1CC2CCC(C1)N2CC[C@H](NC(=O)C1CCC(F)(F)CC1)c1ccccc1 (stereo partly specified)	10.7% (inactive) and 30.6% (inactive)
CN(Cc1ccccc1)C(=O)C(Cc1ccc2ccccc2c1)NC(=O)C1CCCN1C(=O)Nc1ccccc1[N+](=O)[O-] (stereo unspecified)	0.794% (inactive)
CCOC(=O)[C@H]1O[C@@H]1C(=O)N[C@@H](CC(C)C)C(=O)NCCC(C)C	12.9% (inactive) and 2.41% (inactive)
O=c1c2c(c1=O)N(CCP(=O)(O)O)CCCN2	4.23% (inactive)
COc1ccc(NC(=O)c2ccc(C(=N)N(C)C)cc2)c(C(=O)Nc2ccc(Cl)cn2)c1	-0.285% (inactive)
NC1CCN(c2c(F)cc3c(=O)c(C(=O)O)cn(C4CC4)c3c2Cl)C1 (stereo unspecified)	-79.3% (active)
c1cc2c(cc1C1CCCCC1)c1c3n2CCNC3CCC1 (stereo unspecified)	23.6% (inactive) and 27.3% (inactive)
O=c1[nH]c2cc(Cl)c(Cl)c([N+](=O)[O-])c2[nH]c1=O	7.55% (inactive)
Cc1c(C)n(Cc2ccccc2)c2ccc(C(=O)OCCN(C)C)cc12	11.3% (inactive)
C=CC(=O)NCc1ccccc1	10.8% (inactive)
CN1CCN(c2ccc3nc(-c4ccc5nc(-c6ccc(O)cc6)[nH]c5c4)[nH]c3c2)CC1	-23.1% (inactive)
C[C@]12CCc3occc3C1CC[C@@]13C[C@@H](CCC12)[C@@](O)(CO)C3 (stereo partly specified)	-13.6% (inactive)
COC(=O)[C@H](Cc1ccccc1)NC(=O)[C@@H](N)CC(=O)O (H-Asp-Phe-OMe)	0.919% (inactive)
O=C1Nc2ccc(Br)cc2/C1=C/c1cc2c([nH]1)CCCC2	13.6% (inactive)
Clc1ccc(C(Cn2ccnc2)OCc2c(Cl)cccc2Cl)c(Cl)c1 (stereo unspecified)	-52.5% (inactive)

SMILES	activity change, negative = inhibition
CCC(=O)OCC(=O)[C@@]1(OC(=O)CC)[C@@H](C)C[C@H]2[C@@H]3CCC4=CC(=O)C=C[C@]4(C)[C@@]3(Cl)[C@@H](O)C[C@@]21C	-74.6% (active) and -1.83% (inactive)
CC(=C(CCOP(=O)(O)O)SC(=O)c1ccccc1)N(C=O)Cc1cnc(C)nc1N	-0.0808% (inactive)
CC(C)N=c1cc2n(-c3ccc(Cl)cc3)c3ccccc3nc-2cc1Nc1ccc(Cl)cc1	-81.2% (active) and 17.4% (inactive)
N#C/C(=C/c1ccc(O)c(O)c1)C(=O)OCCc1cccs1	11.8% (inactive)
C=C1/C(=C\C=C2/CCC[C@]3(C)[C@@H]([C@H](C)CCCC(O)(C(F)(F)F)C(F)(F)F)CC[C@@H]23)C[C@@H](O)C[C@@H]1O	7.67% (inactive)
CC(C)n1cnc2c(NCc3ccccc3O)nc(NCCCO)nc21	1.44% (inactive)
CC(C)CCOC(=O)c1ccc(N(C)C)cc1	67.6% (inactive)
O=C1C=CC(=O)C2=C1C1c3ccccc3C2c2ccccc21	-2.66% (inactive)
CCCCN(CCCC)CCC(O)c1cc2c(Cl)cc(Cl)cc2c2cc(C(F)(F)F)ccc12 (stereo unspecified)	-83% (active)
CCn1c(=O)[nH]c2ccccc21	10.3% (inactive) and 2.46% (inactive)
CC(C)(C)Cn1c(N)nc2ccc(-c3[nH]c(C(C)(C)C)nc3-c3ccc(F)cc3)nc21	-83.7% (active)
CCc1nc(-c2cccc(C)c2)c(-c2ccnc(NC(=O)c3ccccc3)c2)s1	-91.2% (active)
CC(C)S(=O)(=O)NC[C@H](C)c1ccc(-c2ccc(CCNS(C)(=O)=O)cc2)cc1	8.52% (inactive)
NC(=O)C1CC2(NC(=O)NC2=O)c2cc(F)ccc2O1 (stereo unspecified)	12.6% (inactive)
COC(=O)C1=C(C)NC(C)=C(C(=O)OCCN2CCN(C(c3ccccc3)c3ccccc3)CC2)C1c1cccc([N+](=O)[O-])c1 (stereo unspecified)	-60.9% (inactive) and -77.5% (active)
O=C(O)c1cc(=O)c2cccc(O)c2[nH]1	-75.2% (active)
CCCCCCCCCCCC[N+](C)(C)CCOc1ccccc1	14.1% (inactive)
CS(=O)(=O)Nc1cc2occ(NC=O)c(=O)c2cc1Oc1ccccc1	15.7% (inactive)
COc1ccccc1OC(=O)CNC(=O)Cc1ccc(C(=O)c2ccc(C)cc2)n1C	15.7% (inactive)
Cc1nc2c([nH]1)CCN(C(=O)c1ccc(NC(=O)c3ccccc3-c3ccccc3)cc1)c1ccccc1-2	24.9% (inactive)
Nc1nc2c(nc(Br)n2[C@@H]2O[C@@H]3COP(=O)(O)O[C@H]3[C@H]2O)c(=O)[nH]1	7.36% (inactive)
CN(C)CCCO[C@H]1[C@@H](C(O)CO)OC2OC(C)(C)O[C@@H]21 (stereo partly specified)	4.68% (inactive)
NS(=O)(=O)c1cc2c(cc1Cl)NC(C1CC3C=CC1C3)NS2(=O)=O (stereo unspecified)	-95.9% (active)
O=S(=O)(O)c1cc(I)c(O)c2ncccc12	9.1% (inactive) and 15.9% (inactive)
